PubChem BioAssay AID1565 (Sanford-Burnham Center for Chemical Genomics, 2009)
The campaign covered roughly 290,000 compounds. About 3,200 (1.1%) were called active. Cut-off read from the data, not from the text of the source: active = inhibition above about 60%; inactive = the rest. Only a selection was taken, and actives are over-represented in it overall.

Molecular target: Phosphoethanolamine/phosphocholine phosphatase (Homo sapiens) (UniProt Q8TCT1)
Assay: PubChem AID 1565
Settings: recombinant PHOSPHO1, absorbance phosphatase assay; at 13.3 µM; hits give high values

Sequence of Phosphoethanolamine/phosphocholine phosphatase (Homo sapiens) (Q8TCT1 whole entry, looked up): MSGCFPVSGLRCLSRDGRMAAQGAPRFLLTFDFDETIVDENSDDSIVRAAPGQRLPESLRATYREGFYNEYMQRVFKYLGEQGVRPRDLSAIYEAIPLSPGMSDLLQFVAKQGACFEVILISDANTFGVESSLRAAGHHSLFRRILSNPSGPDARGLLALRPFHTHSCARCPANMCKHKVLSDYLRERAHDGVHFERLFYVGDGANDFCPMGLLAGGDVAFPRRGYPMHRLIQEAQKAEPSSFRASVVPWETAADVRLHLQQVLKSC

SMILES	inhibition
COc1cc2c(cc1OC)C(/C=C/c1ccco1)=NCC2	5.3% (inactive)
CC(=O)OCCN(CCCn1c(-c2ccncc2)nc2ccccc21)c1nc(-c2ccc(C)cc2)cs1	20.2% (inactive)
Cc1noc(C)c1CSCC(=O)N(CCC(C)C)c1c(N)n(Cc2ccccc2)c(=O)[nH]c1=O	9.8% (inactive)
O=c1[nH]c(CSc2ncc(-c3ccc(F)cc3)n2Cc2ccco2)nc2ccccc12	67.4% (active)
COc1ccc(CCNS(=O)(=O)c2ccc(F)cc2)cc1OC	-6.8% (inactive)
O=C(NC1CC1)c1ccc2c(c1)NC(=O)c1ccccc1S2	0.7% (inactive)
Cc1cnc(NC(=O)c2ccc(Cl)nc2)s1	-16.6% (inactive)
COc1ccc(C(=O)NCCn2nc(C)cc2C)cc1OC1CCN(C(C)=O)CC1	19.2% (inactive)
CCOC(=O)c1ccc(NC2Nc3cc(C)nn3S2)cc1 (configuration not stated)	62.2% (active)
Cc1ccc(C2Nc3cccc4cccc(c34)N2)cc1	13.8% (inactive)
Cc1cc2ccccc2n2c(SCC(=O)N3CCN(C(=O)c4ccco4)CC3)nnc12	3.7% (inactive)
COc1ccc(N(CC(=O)N2CCOCC2)S(=O)(=O)c2ccccc2)cc1Cl	12.6% (inactive)
Cc1ccnc(NC(=O)C(C)N2C(=O)c3ccccc3C2=O)c1 (configuration not stated)	60% (active)
Cc1ccc(C)c(NC(=O)NNC(=O)c2ccc3ccccc3c2O)c1	6.1% (inactive)
COc1cccc(CNC(=O)c2cccnc2Sc2ccc(Cl)cc2)c1	23.3% (inactive)
COc1ccc(NS(=O)(=O)c2ccc3oc(SCC(N)=O)nc3c2)cc1	6.3% (inactive)
COc1cccc(NC(C)=[N+](C)CCNS(=O)(=O)c2ccc(Cl)cc2)c1	-9% (inactive)
CCN(CC)c1ccc(NC(=O)c2ccc(Cl)nc2)cc1	74.3% (active)
Cc1cc(C)cc(NC(=O)C2CCCN2S(=O)(=O)c2cccc3cccnc23)c1 (configuration not stated)	44.5% (inactive)
Cn1c(=O)n(C)c2cc(NS(=O)(=O)c3ccc(F)cc3)ccc21	38.9% (inactive)
COc1ccc(CNC(=O)COc2cccnc2[N+](=O)[O-])cc1	39.9% (inactive)

SMILES	inhibition
CN(C)S(=O)(=O)c1ccc(C(=O)NCC(C)(C)N2CCOCC2)cc1	34.7% (inactive)
CCc1ccc(NC(=O)C(=O)NNC(=O)c2cccs2)cc1	44.9% (inactive)
Cc1ccc(S(=O)(=O)Cc2cc(-c3ccc(Cl)cc3)no2)cc1	65.8% (active)
COc1ccc(C)cc1-n1nnnc1SCC(=O)c1cc(C)n(Cc2ccco2)c1C	90.1% (active)
O=C(c1ccc(S(=O)(=O)N2CCOCC2)cc1)N1CCN(c2ccccc2)CC1	7.1% (inactive)
CCCn1c(=O)c(C(=O)Nc2cc(C)ccn2)c(O)c2ccccc21	-7.8% (inactive)
O=C(NNS(=O)(=O)c1ccc(F)cc1)C1CCCCC1	18.4% (inactive)
CCn1c(COc2ccccc2)nnc1SCC(=O)NCc1ccco1	19.2% (inactive)
COc1ccccc1OCCNC(=O)CCNC(=O)c1ccccc1Cl	23.8% (inactive)
CC(=O)OC(COc1ccc(F)cc1)Cn1cnc2ccccc21 (configuration not stated)	43.9% (inactive)
O=C(NCCOc1cccnc1)c1ccc(OC2CCN(Cc3ccccn3)CC2)cc1	13.7% (inactive)
COc1ccc(Cc2n[nH]c(=S)n2NC(=O)Nc2ccc(C)cc2)cc1	36.2% (inactive)
COc1ccc(CCNC(=O)COC(=O)c2ccc[nH]c2=O)cc1	0.3% (inactive)
O=C(CSc1nnc(-c2cccs2)n1Cc1ccco1)c1ccc2c(c1)OCO2	-69.6% (inactive)
COC(=O)c1ccc(CNC(=O)C2CCC(=O)N(Cc3ccccn3)C2)cc1 (configuration not stated)	11.9% (inactive)
CCCCC(=O)Nc1nc(C)c(-c2csc(Nc3ccc(Cl)cc3)n2)s1	28.7% (inactive)
Cc1ccccc1CCNC(=O)C1CCC(=O)N(Cc2ccc(Cl)cc2)C1 (configuration not stated)	27% (inactive)
O=C(Nc1ccccc1)N1CCN(C(=O)Nc2ccccc2)CC1	15.9% (inactive)
CCC(C)Sc1nnc(-c2c[nH]c3ccccc23)n1CCOC (configuration not stated)	61.5% (active)
O=C(c1ccccc1)c1ccc(C(=O)N2CCN(c3ccccc3)CC2)cc1	70.6% (active)
Cn1cc(CNC(=O)c2ccc(OC3CCN(Cc4ccccn4)CC3)cc2)cn1	69% (active)

SMILES	inhibition
CSCCC(NC(=O)COc1ccccc1)C(=O)OCC(=O)c1cc2ccccc2o1 (configuration not stated)	0.2% (inactive)
Cc1cccc(N2Cc3ccccc3C2=NC(=O)c2ccc(Cl)nc2)c1	-3.9% (inactive)
O=C(Nc1cccc(NC(=O)N2CCN(c3ccccc3)CC2)c1)N1CCN(c2ccccc2)CC1	12.4% (inactive)
Clc1cccc(CN2COc3c(cc(Cl)c4cccnc34)C2)c1	-4% (inactive)
CC(=O)c1ccc(N2Cc3ccccc3C2)cc1	29.1% (inactive)
Cn1c(-c2sc3cc(C(F)(F)F)cnc3c2-c2ccccc2)n[nH]c1=S	96.2% (active)
CC(C)C[C@H](NC(=O)N1CC(=O)Nc2ccccc21)C(=O)N[C@H](Cc1ccccc1)C(=O)O	33.8% (inactive)
CCn1c(COc2ccc(OC)cc2)nnc1SCC(=O)Nc1cc(OC)ccc1OC	-14.1% (inactive)
COc1ccc(C2/C(=C(/O)c3ccccc3)C(=O)C(=O)N2C)c(OC)c1 (configuration not stated)	-2.4% (inactive)
Cc1c(CCC(=O)O)c(=O)oc2cc(OCc3ccc(Br)cc3)ccc12	4.7% (inactive)
CN1C/C(=C/c2cccs2)C(=O)/C(=C\c2cccs2)C1	16.1% (inactive)
Cc1ccc(CNC(=O)C2(C(F)(F)F)C/C(=C\Cc3ccccc3)CCCO2)o1 (configuration not stated)	-1.7% (inactive)
N#Cc1ccc(C2N=C(c3ccccc3)NO2)cc1 (configuration not stated)	30.4% (inactive)
CC(Oc1ccc2ccccc2c1)C(=O)NNC(=S)NC(=O)c1ccco1 (configuration not stated)	96.9% (active)
O=S(=O)(NC(=S)Nc1ccccc1)c1ccc(F)cc1	-122% (inactive)
CCOc1ccc(C(=O)COC(=O)c2ccc(-n3cnnn3)cc2)cc1	13.7% (inactive)
COc1cccc(CNC(=O)Cn2c(=O)oc3cc(S(=O)(=O)N4CCCCC4)ccc32)c1	22.6% (inactive)
Cc1ccc2c(CSc3nncs3)cc(=O)oc2c1	76.1% (active)
Cc1nc([N+](=O)[O-])nn1C12CC3CC(CC(Br)(C3)C1)C2	93% (active)
COc1ccc(S(=O)(=O)NCC(=O)NC2CC2)cc1OC	27.6% (inactive)
